Assay results: PubChem BioAssay AID1159580 (chemical genetic matrix, 2015)
About 2,000 (36%) of roughly 5,500 compounds were called active. Another 18% or so got no clear call; they are omitted. Cut-off read from the data, not from the text of the source: active = normalized growth mostly below about 0.91 (no sharp cut-off); inconclusive = no clear call, values can overlap the other calls; inactive = mostly above about 0.92. The list shows a part of the results.

Assay: chemical genetic growth profiling, strain panel (AID 1159580);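 note: tested at 20 µM; growth read once vehicle control cultures reached saturation at 30 °C; 1 = growth at the plate median or of vehicle wells; lower values mean less growth of the strain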
Conditions: growth OD
[1] = S. cerevisiae deletion strains, locus YHR030C, strain SLT2, active compounds read low

Measured: normalized growth

O=C(CCN1CCCCC1)c1ccc(-c2ccccc2)cc1
inactive: S. cerevisiae deletion strains, locus YAR019C, strain CDC15, active compounds read low 0.97 | S. cerevisiae deletion strains, locus YBL105C, strain PKC1, active compounds read low 0.975 | S. cerevisiae deletion strains, locus YBR135W, strain CKS1, active compounds read low 0.984 | S. cerevisiae deletion strains, locus YBR136W, strain MEC1, active compounds read low 0.981 | S. cerevisiae deletion strains, locus YBR160W, strain CDC28, active compounds read low 0.987 | S. cerevisiae deletion strains, locus YDL017W, strain CDC7, active compounds read low 0.982 | S. cerevisiae deletion strains, locus YDL028C, strain MPS1, active compounds read low 0.984 | S. cerevisiae deletion strains, locus YDL108W, strain KIN28, active compounds read low 0.979 | S. cerevisiae deletion strains, locus YDL132W, strain cdc53, active compounds read low 0.977 | S. cerevisiae deletion strains, locus YDL214C, strain PRR2, active compounds read low 0.909 | S. cerevisiae deletion strains, locus YDR052C, strain DBF4, active compounds read low 0.977 | S. cerevisiae deletion strains, locus YDR054C, strain cdc34, active compounds read low 0.966 | S. cerevisiae deletion strains, locus YDR226W, strain ADK1, active compounds read low 0.983 | S. cerevisiae deletion strains, locus YDR477W, strain SNF1, active compounds read low 0.785 | S. cerevisiae deletion strains, locus YER123W, strain YCK3, active compounds read low 0.892 | S. cerevisiae deletion strains, locus YER133W, strain GLC7, active compounds read low 0.961 | S. cerevisiae deletion strains, locus YFL009W, strain cdc4, active compounds read low 0.98 | S. cerevisiae deletion strains, locus YFL029C, strain CAK1, active compounds read low 0.978 | S. cerevisiae deletion strains, locus YFR003C, strain YPI1, active compounds read low 0.979 | S. cerevisiae deletion strains, locus YFR019W, strain FAB1, active compounds read low 0.961 | S. cerevisiae deletion strains, locus YFR028C, strain CDC14, active compounds read low 0.976 | S. cerevisiae deletion strains, locus YGR040W, strain KSS1, active compounds read low 0.839 | S. cerevisiae deletion strains, locus YGR052W, strain FMP48, active compounds read low 0.625 | S. cerevisiae deletion strains, locus YHR079C, strain IRE1, active compounds read low 0.691 | S. cerevisiae deletion strains, locus YHR082C, strain KSP1, active compounds read low 0.811 | S. cerevisiae deletion strains, locus YIL147C, strain SLN1, active compounds read low 0.977 | S. cerevisiae deletion strains, locus YJL095W, strain BCK1, active compounds read low 0.689 | S. cerevisiae deletion strains, locus YJL128C, strain PBS2, active compounds read low 0.866 | S. cerevisiae deletion strains, locus YJL157C, strain FAR1, active compounds read low 0.925 | S. cerevisiae deletion strains, locus YJR016C, strain ILV3, active compounds read low 0.98 | S. cerevisiae deletion strains, locus YJR066W, strain TOR1 (second series), active compounds read low 0.898 | S. cerevisiae deletion strains, locus YJR066W, strain TOR1, active compounds read low 0.733 | S. cerevisiae deletion strains, locus YKL067W, strain YNK1, active compounds read low 0.93 | S. cerevisiae deletion strains, locus YKL193C, strain SDS22, active compounds read low 0.976 | S. cerevisiae deletion strains, locus YLR133W, strain CKI1, active compounds read low 0.908 | S. cerevisiae deletion strains, locus YLR403W, strain SFP1, active compounds read low 0.755 | S. cerevisiae deletion strains, locus YML070W, strain DAK1, active compounds read low 0.909 | S. cerevisiae deletion strains, locus YMR001C, strain CDC5, active compounds read low 0.972 | S. cerevisiae deletion strains, locus YMR205C, strain PFK2 (second series), active compounds read low 0.941 | S. cerevisiae deletion strains, locus YMR277W, strain FCP1, active compounds read low 0.974 | S. cerevisiae deletion strains, locus YNL006W, strain LST8, active compounds read low 0.983 | S. cerevisiae deletion strains, locus YNL020C, strain ARK1, active compounds read low 0.822 | S. cerevisiae deletion strains, locus YNL161W, strain CBK1, active compounds read low 0.991 | S. cerevisiae deletion strains, locus YNL207W, strain RIO2, active compounds read low 0.971 | S. cerevisiae deletion strains, locus YNL222W, strain SSU72, active compounds read low 0.977 | S. cerevisiae deletion strains, locus YOL078W, strain AVO1, active compounds read low 0.98 | S. cerevisiae deletion strains, locus YOL136C, strain PFK27, active compounds read low 0.896 | S. cerevisiae deletion strains, locus YOR061W, strain CKA2, active compounds read low 0.805 | S. cerevisiae deletion strains, locus YOR119C, strain RIO1, active compounds read low 0.757 | S. cerevisiae deletion strains, locus YOR231W, strain MKK1, active compounds read low 0.782 | S. cerevisiae deletion strains, locus YOR329C, strain SCD5, active compounds read low 0.976 | S. cerevisiae deletion strains, locus YPL031C, strain PHO85, active compounds read low 0.79 | S. cerevisiae deletion strains, locus YPL153C, strain RAD53, active compounds read low 0.872 | S. cerevisiae deletion strains, locus YPL204W, strain HRR25, active compounds read low 0.889 | S. cerevisiae deletion strains, locus YPL209C, strain IPL1, active compounds read low 0.981 | S. cerevisiae deletion strains, locus YPR025C, strain CCL1, active compounds read low 0.982 | S. cerevisiae deletion strains, locus YPR106W, strain ISR1, active compounds read low 0.989 | S. cerevisiae deletion strains, locus YPR111W, strain DBF20, active compounds read low 0.97 | S. cerevisiae deletion strains, strain NNK1, active compounds read low 0.966 | S. cerevisiae deletion strains, strain TSCII, active compounds read low 0.97
active: S. cerevisiae deletion strains, locus YGR092W, strain DBF2, active compounds read low 0.193 | [1] 0.567 | S. cerevisiae deletion strains, locus YHR205W, strain SCH9, active compounds read low 0.471 | S. cerevisiae deletion strains, locus YKL048C, strain ELM1, active compounds read low 0.699 | S. cerevisiae deletion strains, locus YKL101W, strain HSL1, active compounds read low 0.454 | S. cerevisiae deletion strains, locus YLR113W, strain HOG1, active compounds read low 0.642 | S. cerevisiae deletion strains, locus YNL307C, strain MCK1 (second series), active compounds read low 0.246 | S. cerevisiae deletion strains, locus YPL256C, strain CLN2, active compounds read low 0.684

CCCCOc1ccc(C(=O)CCC(=O)O)cc1
inactive: S. cerevisiae deletion strains, locus YAL013W, strain DEP1, active compounds read low 0.977 | S. cerevisiae deletion strains, locus YCL061C, strain MRC1, active compounds read low 0.936 | S. cerevisiae deletion strains, locus YDL134C, strain PPH21, active compounds read low 1.04 | S. cerevisiae deletion strains, locus YDR150W, strain NUM1, active compounds read low 0.934 | S. cerevisiae deletion strains, locus YEL061C, strain CIN8, active compounds read low 1 | S. cerevisiae deletion strains, locus YGR078C, strain PAC10, active compounds read low 0.939 | [1] 0.997 | S. cerevisiae deletion strains, locus YHR087W, strain rtc3, active compounds read low 0.982 | S. cerevisiae deletion strains, locus YJR075W, strain HOC1, active compounds read low 0.931 | S. cerevisiae deletion strains, locus YKL190W, strain CNB1, active compounds read low 1.02 | S. cerevisiae deletion strains, locus YLR039C, strain RIC1, active compounds read low 0.945 | S. cerevisiae deletion strains, locus YLR058C, strain SHM2 (second series), active compounds read low 1.01 | S. cerevisiae deletion strains, locus YLR085C, strain ARP6, active compounds read low 0.985 | S. cerevisiae deletion strains, locus YLR262C, strain YPT6, active compounds read low 0.946 | S. cerevisiae deletion strains, locus YML094W, strain GIM5, active compounds read low 1.01 | S. cerevisiae deletion strains, locus YMR219W, strain ESC1, active compounds read low 0.983 | S. cerevisiae deletion strains, locus YMR263W, strain SAP30, active compounds read low 0.969 | S. cerevisiae deletion strains, locus YNL298W, strain CLA4 (second series), active compounds read low 1.01 | S. cerevisiae deletion strains, locus YNL322C, strain KRE1, active compounds read low 1.01 | S. cerevisiae deletion strains, locus YNR030W, strain Alg12, active compounds read low 0.982 | S. cerevisiae deletion strains, locus YOL006C, strain TOP1, active compounds read low 1.05 | S. cerevisiae deletion strains, locus YPL055C, strain LGE1, active compounds read low 0.909 | S. cerevisiae deletion strains, locus YPL241C, strain CIN2, active compounds read low 1.01 | S. cerevisiae deletion strains, locus YPR135W, strain CTF4, active compounds read low 1.03 | S. cerevisiae strains, strain wild type, active compounds read low 1.03
active: S. cerevisiae deletion strains, locus YBR229C, strain ROT2, active compounds read low 0.915 | S. cerevisiae deletion strains, locus YDL101C, strain DUN1, active compounds read low 0.886 | S. cerevisiae deletion strains, locus YJR043C, strain POL32, active compounds read low 0.879 | S. cerevisiae deletion strains, locus YNL153C, strain GIM3, active compounds read low 0.904
